Among the data in PubChem BioAssay AID488841 (Sanford-Burnham Center for Chemical Genomics, 2010) are inhibition values, retold here.

Among all 1,400 compounds or so, about 380 (27%) were called active.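 The calls were made as follows: active = mean inhibition above 50% across duplicate retests at 10 µM; inactive = the rest.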 This is one part of the list.

The nature of this test: yeast NALP1 reporter signal suppression – S. cerevisiae, luminescence, single concentration, NALP1 inhibitor project, confirmation (AID 488841).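 Also: plate controls were DMSO in galactose medium for no effect and cells in plain SD medium for full effect.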 As to conditions: S. cerevisiae NALP1/ASC/Caspase-1 reporter, beta-gal luminescence; at 10 µM; stronger effect = higher value.
In general, inhibition refers to the change of the read-out against control, counted positive when it falls. For `COc1ccc(CCN(C)C2CC(=O)N(c3ccccc3)C2=O)cc1OC` (centres undefined), the inhibition is 45% (inactive).
Regarding `O=C(NCc1cccs1)c1csc2ccccc12`, the inhibition is 51.3% (active).
Turning to `Cc1ccc(C(C[N+](=O)[O-])c2c(N)n(C)c(=O)n(C)c2=O)cc1` (centres undefined), the inhibition was 96.2% (active).
To `c1csc(C2Nc3ccccc3-c3nc4ccccc4n32)c1` (centres undefined) belongs 31.5% (inactive); to `CCCOc1ccc(C(=O)c2nc3c(n2O)CCCCC3)cc1`, 22.7% (inactive).
`O=[N+]([O-])c1ccc(N2CCCCC2)cc1`: the inhibition is 32.1% (inactive).
In the case of `CCOC(=O)/C(=C/c1ccc(OC(=O)c2ccccc2)cc1)C(C)=O` it was 55.4% (active); in that of `N/C(Cc1ccc([N+](=O)[O-])cc1)=N\OC(=O)c1ccccc1Br`, 55.1% (active); in that of `Cc1nc(/N=C(\N)NC(=O)N2c3ccccc3Sc3ccccc32)nc2ccccc12`, 44.3% (inactive).
To `CC(=O)Nc1cccc(OCCCNC(=O)C2CCC2)c1` belongs 28.2% (inactive).
In the case of `c1ccc2c(Nc3nc(N4CCOCC4)c4ccccc4n3)cccc2c1` it was 93.2% (active); in that of `CCOC(=O)C(=CNNc1ccsc1C(=O)OC)C(=O)OCC`, 37.1% (inactive); in that of `CC1=C(C)/C(=N\OS(=O)(=O)c2ccc(C)cc2)C=CC1=O`, 79.5% (active).
In the case of `Cc1noc2ncc(C(=O)c3cc(F)ccc3O)cc12`, the inhibition was 17.8% (inactive).
In the case of `Cc1ccc2nc(NC(=O)c3ccc4ncsc4c3)sc2c1` it was 30.2% (inactive).
To `O=C(CN1CCOCC1)Nc1ccccc1Sc1ccc(Cl)cc1` belongs 32.2% (inactive); to `Cc1ccc(C(=O)NCCSCc2ccccc2)cc1[N+](=O)[O-]`, 52.6% (active).
Regarding `Nc1[nH]ncc1N=Nc1ccc(Cl)cc1`, the inhibition is 56.7% (active).
In the case of `CCc1cccc2c(C(=O)CSc3nncn3-c3ccc(OC)cc3)c[nH]c12` it was 25.8% (inactive).
To `Fc1ccc(Nc2ccnc(Nc3ccc(F)cc3)n2)cc1` belongs 29.5% (inactive); to `CCSc1ncc(/C=N/Nc2ccccc2)n1C`, 68.9% (active); to `CC1CCCN(CCC(=O)c2ccc(Br)cc2)C1` (centres undefined), 28.8% (inactive).
In the case of `C/C(=N/N=C1\SCC(=O)N1c1ccccc1)c1ccc(C)cc1` it was 28.1% (inactive); in that of `COc1ccc(-c2[nH]ncc2CN2CCC(OCc3ccccn3)CC2)c(F)c1`, 23.8% (inactive).
`CC1=CC2=NC(=O)/C(=C\c3cccn3CCOc3cccc(C)c3)C(=N)N2O1`: the inhibition was 76.5% (active).
As to `O=C(CSc1ncn[nH]1)NC12CC3CC(CC(C3)C1)C2`, the inhibition was 22.3% (inactive).
In the case of `Cc1ccc(NC(=O)CSC2=Nc3ccccc3C3CC=NN23)c(C)c1` (centres undefined) it was 41.9% (inactive).
In the case of `Cc1ccc(NC(=S)Nc2ccc(Cl)c(Cl)c2)c(OC(F)F)c1` it was 33.8% (inactive).
In the case of `OCCn1c(-c2ccc(F)cc2)csc1=Nc1ccccc1`, the inhibition is 27.4% (inactive).
As for `CC1CC1C(=O)Nc1nc(-c2ccccc2)cs1` (centres undefined), the inhibition is 66.7% (active).
As for `O=C(c1cccc(F)c1)N1CCN(c2cc(N3CCCCC3)c(F)cc2[N+](=O)[O-])CC1`, the inhibition was 46.2% (inactive).
As for `Cc1ccc(OC(=S)Nc2ccc(O)cc2)cc1`, the inhibition is 90.7% (active).
In the case of `O=[N+]([O-])c1ccc(N2CCN(c3ccc(Cl)nn3)CC2)c(Cl)c1`, the inhibition is 29.9% (inactive).
In the case of `CCOC(=O)CCCNC(=O)COC(=O)c1ccc(O)cc1` it was 23.1% (inactive); in that of `COC(=O)/C=C/C(=O)Nc1cccc(C(F)(F)F)c1`, 56.3% (active); in that of `CC(CCc1ccccc1)NC(=O)c1cc2sccc2n1C` (centres undefined), 46.2% (inactive).
To `CC[n+]1c(/C=C/c2ccc(N(C)C)cc2)ccc2ccccc21` belongs 85.5% (active).
Turning to `CCC(Cc1ccccc1)NC(=O)C1CCN(S(=O)(=O)c2c(C)noc2C)CC1` (centres undefined), the inhibition was 26.1% (inactive).
On to `CCCNCC1COc2ccccc2O1` (centres undefined), for which the inhibition is 31.2% (inactive).
`COC(=O)N/N=C/c1ccc(OC(=O)c2ccco2)c(OC)c1`: the inhibition was 22.6% (inactive).
For the molecule `c1ccc(-c2cccc(-c3ccccn3)n2)nc1`, the inhibition is 86.2% (active).
For `CCOC(=O)c1cc(-c2ccccc2)n(CCC(=O)N2CCN(c3ccccn3)CC2)c1C`, the inhibition was 39.2% (inactive).
In the case of `Cc1cc(C=C2C(=O)c3ccccc3C2=O)c(C)n1C` it was 39% (inactive).
As for `CCOC(=O)C1CCCN(Cc2ccc(OCC)cc2)C1` (centres undefined), the inhibition is 41.2% (inactive).
To `CCn1c(SCC(=O)Nc2oc(-c3ccccc3)c(-c3ccccc3)c2C#N)nnc1-c1cc(OC)cc(OC)c1` belongs 22.6% (inactive); to `CCOC(=O)C1CCCN(C2CC(=O)N(c3cccc(C(F)(F)F)c3)C2=O)C1` (centres undefined), 32.6% (inactive).
As for `COc1ccccc1N1CCN(C(=O)CSc2ncnc3scc(-c4ccccc4)c23)CC1`, the inhibition is 47.8% (inactive).
In the case of `COc1ccc(OC)c(N/C(=N/C(=S)Nc2ccccc2)Nc2nc(C)cc(C)n2)c1` it was 30.3% (inactive); in that of `CN(C)CCNC(=O)COc1ccc(Cl)cc1Cl`, 25.2% (inactive).
Consider `Cc1cccc(OC(=O)c2cn(C)nc2C(F)(F)F)c1C`, for which the inhibition is 43.7% (inactive).
As for `COc1ccc(-c2nc(N)n(S(=O)(=O)c3ccc(C)cc3)n2)cc1`, the inhibition was 44.7% (inactive).
Regarding `Cn1cnc([N+](=O)[O-])c1S(=O)(=O)c1ccc(Cl)cc1`, the inhibition is 46.9% (inactive).
Consider `COc1ccc(Cc2ccc(OC)c(N)c2)cc1N`, for which the inhibition was 36.5% (inactive).
Turning to `C=CCSc1nsc(NC(=O)Nc2ccc(F)cc2)n1`, the inhibition was 97.7% (active).
Turning to `Nc1c(C(=O)NCc2ccc3c(c2)OCO3)nnn1-c1ccc(OC(F)(F)F)cc1`, the inhibition was 31.3% (inactive).
As for `O=C(c1ccc(S(=O)(=O)c2ccccc2)cc1)N1CCCCCC1`, the inhibition was 32.5% (inactive).
As to `O=C(COC(=O)c1ccc(-c2ccc([N+](=O)[O-])cc2)o1)NC(=O)NC1CCCCC1`, the inhibition is 37.8% (inactive).
Turning to `CCn1ncc(C(=O)Nc2cccc(Cl)c2)c1C`, the inhibition is 53.8% (active).
To `Cc1cc(SC#N)cc(C)c1NC(=O)CCl` belongs 21.6% (inactive).
With `Cc1cc(NC(=O)/C=C/c2ccccc2Cl)no1`, the inhibition is 46.5% (inactive).
To `O=C(O)c1ccc2c(c1)N(Cc1cccc(F)c1)C(=O)CS2` belongs 19% (inactive); to `CCN(C(=O)COC(=O)c1cccnc1Nc1cccc(C(F)(F)F)c1)C1CCS(=O)(=O)C1` (centres undefined), 45.4% (inactive); to `O=C(CN1CCCCC1)Nc1cccc(Oc2ccccc2)c1`, 25.9% (inactive).
To `O=C(/C=C/c1ccccc1)N1CCC(c2ccccc2)C1` (centres undefined) belongs 54% (active); to `O=C(NCc1cccnc1)C1CCN(S(=O)(=O)c2cccnc2)CC1`, 33.3% (inactive); to `COc1cc(C=O)ccc1Oc1nnnn1-c1ccccc1`, 35% (inactive).
With `O=C1c2ccccc2C(=O)c2cc(NC(=O)C3CC3)ccc21`, the inhibition is 44% (inactive).
In the case of `Cc1ccc(S(=O)(=O)N(C)C)cc1NC(=O)Nc1ccccc1F`, the inhibition is 21.1% (inactive).
In the case of `CN(C)Cc1ccccc1COc1ccccc1` it was 23.2% (inactive).
`CCN1CCN(Cc2cccc(Oc3ccccc3)c2)CC1`: the inhibition is 34.3% (inactive).
To `O=C(C(Cc1ccccc1)n1cccc1)N1CCN(c2ccccc2)CC1` (centres undefined) belongs 46% (inactive).
To `Cc1cc2ncn(/N=C/c3ccc([N+](=O)[O-])s3)c2cc1C` belongs 65.3% (active); to `CCOC(=O)c1cnc2ccccc2c1Nc1cc(C(=O)O)ccc1C`, 26.6% (inactive); to `COc1ccc(/C=C2\COc3ccccc3C2=O)cc1OC`, 72.8% (active).
To `Cc1sc2nc(SCC(=O)NCc3ccco3)n(Cc3ccccc3)c(=O)c2c1C` belongs 24.6% (inactive).
As for `COC(=O)c1c(S(=O)(=O)NCc2ccccc2)sc(C(=O)O)c1C`, the inhibition is 22% (inactive).
As for `COc1ccc(N(CCC#N)S(=O)(=O)c2ccc(Cl)cc2)cc1`, the inhibition was 26.2% (inactive).
Consider `O=C(c1cc(-c2ccc(O)cc2)on1)N1CCc2ccccc2C1`, for which the inhibition is 56.5% (active).
For the molecule `COCC(=O)n1nc(-c2ccc(Cl)cc2)nc1NCc1ccc(F)cc1`, the inhibition was 49.8% (inactive).
As for `COC(=O)Nc1sc2nc(C)cc(C)c2c1-n1cccc1`, the inhibition is 54% (active).
On to `CCn1c(SCC(=O)Nc2ccc3c(c2)OCO3)nnc1-c1cnccn1`, for which the inhibition is 36.9% (inactive).
To `Cc1cc(C)n(CCOc2ccc(Cl)cc2Cl)n1` belongs 53.1% (active).
To `CCOc1ccc(C(=O)C(CCC(CN(C)C)C(=O)c2ccc(OCC)cc2)CN(C)C)cc1` (centres undefined) belongs 73% (active).
To `O=C(Nc1nc(-c2ccco2)c(-c2ccco2)s1)C1CCC1` belongs 39% (inactive).
In the case of `Brc1cccc(OCCN2CCCCC2)c1`, the inhibition is 44.9% (inactive).
For `CNC(=O)c1nnsc1S(=O)c1ccc(Cl)cc1` (centres undefined), the inhibition was 88.7% (active).
In the case of `CCOc1cc(C(=O)OCC(=O)Nc2ncc(Cl)c(C)c2Cl)ccc1OCC(=O)N1CCOCC1` it was 27.4% (inactive); in that of `O=C(Cc1ccc(Cl)cc1)Oc1cccc2cccnc12`, 27.7% (inactive); in that of `CCOc1nc(-c2ccccc2Cl)ccc1C#N`, 42.2% (inactive).
As for `CCN1/C(=C/C=C/C=C/c2sc3ccccc3[n+]2CC)Sc2ccccc21`, the inhibition was 51% (active).
`CC1=CC(=O)C=C(C)C1=NOS(=O)(=O)c1ccccc1`: the inhibition is 53.9% (active).
In the case of `COc1ccccc1/C=N\N=C(\N)c1ccccn1` it was 43.3% (inactive).
To `O=C(/C=C/c1ccc(F)cc1)NCCc1ccc2c(c1)OCCO2` belongs 49.3% (inactive).
In the case of `Cc1nc2cc(-c3ccc(Cl)cc3)nn2c(C)c1CCC(=O)NC(C)c1ccc2c(c1)OCCO2` (centres undefined), the inhibition is 21.6% (inactive).
In the case of `O=C(O)CC(Cn1cnnn1)c1ccccc1` (centres undefined) it was 25.9% (inactive).
Turning to `O=C1CN(c2nnnn2-c2ccccc2)CCN1`, the inhibition is 35% (inactive).
In the case of `Cc1cc(Nc2ccccc2)nc2cc(O)ccc12` it was 84.7% (active); in that of `CCCCCOc1ccc(Cn2ccnc2)cc1[N+](=O)[O-]`, 43% (inactive); in that of `O=C(Cc1ccc(-n2c(=O)[nH]c3ccccc3c2=O)cc1)N1CCN(c2ccccc2)CC1`, 18.6% (inactive).
To `CC(C)CC(=O)N1CCN(c2ccc([N+](=O)[O-])cc2Cl)CC1` belongs 37.5% (inactive); to `CCCOc1ccc(C(=O)NC(C)C(=O)O)cc1` (centres undefined), 29.1% (inactive); to `Nc1nc2ccc(Oc3ccccc3)cc2s1`, 88.2% (active).
`O=C1O/C(=C/c2ccccc2)c2ccccc21`: the inhibition is 73.8% (active).
To `Cc1cc(C)cc(NS(=O)(=O)c2ccc(NC(=S)NC(=O)c3ccc(Br)o3)cc2)c1` belongs 45.4% (inactive).
